Among the data in PubChem BioAssay (Tox21) are Potency and outcome values, retold here.

Assay [1] is described as follows: qHTS assay to test for compound auto fluorescence at 535 nm (green) in HEK293 cells (AID 720680).
Assay [2] can be described thus: qHTS assay to test for compound auto fluorescence at 460 nm (blue) in HEK293 cell free culture (AID 720681). The essentials:
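Blue fluorescence (Ex 405/Em 460 nm, triamterene-equivalent) was read immediately after pin transfer of compound or DMSO into medium (DMEM, 10% FBS) without cells.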

Assay [3] in a line: qHTS assay to test for compound auto fluorescence at 535 nm (green) in HEK293 cell free culture (AID 720682). The essentials:
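Using fluorescein as calibrant, autofluorescence was quantified at 485/535 nm in cell-free DMEM containing 10% FBS after pintool addition of compound or vehicle.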

Assay [4] in a line: qHTS assay to test for compound auto fluorescence at 590 nm (red) in HepG2 cell free culture (AID 720684). The essentials:
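No cells present: MEM + 10% FBS only. Compound pinned in, red label read (540/590 nm). Activity = fluorescence equivalent to Rose Bengal sodium.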

The nature of assay [5]: qHTS assay to test for compound auto fluorescence at 460 nm (blue) in HepG2 cell free culture (AID 720685). The essentials: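 Cell-free plates of MEM plus 10% FBS received 23 nL compound or DMSO vehicle; blue-channel (405/460 nm) intensity scored against triamterene as reference fluorophore.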
Assay [6] can be described thus: qHTS assay to test for compound auto fluorescence at 535 nm (green) in HepG2 cell free culture (AID 720686).
Assay [7] is described as follows: qHTS assay to test for compound auto fluorescence at 460 nm (blue) in HepG2 cells (AID 720687). The essentials:
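Blue-channel autofluorescence (Ex/Em 405/460 nm, triamterene-equivalent) was measured after 1 hr compound exposure at 37 C, 5% CO2. Cells were HepG2, plated overnight at 37 C in MEM plus 10% FBS.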

Assay [8] has as its target Glucocorticoid receptor (Homo sapiens) (UniProt P04150). Nature of the assay: qHTS assay to identify small molecule agonists of the glucocorticoid receptor (GR) signaling pathway (AID 720691; active = well fitted activation curve with a large enough effect in the signal ratio in the repeat runs, not every such curve was filed as active; the % refers to the signal ratio; note: potency is the fitted concentration of half-maximal effect). The following applies: GR-bla HeLa, beta-lactamase reporter ratio, 18 h; activation: at 62.4 µM (top of the series). The essentials:
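Compounds in DMSO, alongside positive controls, were added to GR-bla HeLa reporter cells and incubated 18 h at 37 C; GRE-driven beta-lactamase was detected by fluorescence after 2 h with FRET substrate at room temperature.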

A short description of assay [9]: qHTS assay to identify small molecule antagonists of the glucocorticoid receptor (GR) signaling pathway - cell viability counter screen (AID 720693). Note: nearly all actives have a fitted effect of over 55% in size.
Assay [10] in a line: qHTS assay for identifying genotoxic compounds that show differential cytotoxicity against isogenic chicken DT40 cell lines with known DNA damage response pathways - wild type cell line (AID 743012). Note: nearly all actives have a fitted effect of over 60% in size. Note: potency is the fitted concentration of half-maximal effect. The essentials: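 Viability of DNA repair-proficient chicken DT40 cells was assessed by CellTiter-Glo luminescence following 40 h compound exposure at 37 C/5% CO2.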
A short description of assay [11]: qHTS assay for identifying genotoxic compounds that show differential cytotoxicity against isogenic chicken DT40 cell lines with known DNA damage response pathways - Rev3 mutant cell line (AID 743014). Note: nearly all actives have a fitted effect of over 55% in size. Note: potency is the fitted concentration of half-maximal effect.
The nature of assay [12]: qHTS assay for identifying genotoxic compounds that show differential cytotoxicity against isogenic chicken DT40 cell lines with known DNA damage response pathways - Rad54/Ku70 mutant cell line (AID 743015). Note: nearly all actives have a fitted effect of over 60% in size. Note: potency is the fitted concentration of half-maximal effect.
A short description of assay [13]: qHTS assay to identify small molecule antagonists of the androgen receptor (AR) signaling pathway - cell viability counter screen (AID 743033; note: nearly all actives have a fitted effect of over 45% in size; note: potency is the fitted concentration of half-maximal effect).
The nature of assay [14]: qHTS assay to test for compound auto fluorescence at 590 nm (red) in HEK293 cell free culture (AID 720683). The essentials: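 Red-channel autofluorescence of compounds in culture medium (DMEM, 10% FBS), no cells, measured at 540/590 nm. Rose Bengal sodium is the reference fluorophore for equivalence.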
The target in assay [15] is Glucocorticoid receptor (Homo sapiens) (UniProt P04150). Kind of assay: qHTS assay to identify small molecule antagonists of the glucocorticoid receptor (GR) signaling pathway (AID 720692; active = well fitted inhibition curve with a large enough effect in the signal ratio in the repeat runs, not every such curve was filed as active; the % refers to the signal ratio). The essentials:
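In a 1536-well cell format, compounds were added 4 h after seeding GR-bla HeLa cells, together with dexamethasone at 5 nM final; reporter activity was measured by FRET-substrate fluorescence following 18 h at 37 C.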

The nature of assay [16]: qHTS assay to identify small molecule antagonists of the androgen receptor (AR) signaling pathway using the MDA cell line - cell viability counter screen (AID 743041; note: nearly all actives have a fitted effect of over 45% in size). The essentials: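 Using the breast carcinoma line MDA-kb2 AR-luc, test chemicals were co-incubated with R1881 for 16 h; CellTiter-Fluor reagent, added at 15.5 h, provided a fluorescence measure of live cells.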

Assay [17] addresses Androgen receptor (Homo sapiens) (UniProt P10275). Nature of the assay: qHTS assay to identify small molecule antagonists of the androgen receptor (AR) signaling pathway (AID 743035; active = well fitted inhibition curve with a large enough effect in the signal ratio in the repeat runs, not every such curve was filed as active; the % refers to the signal ratio). The essentials:
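Reporter HEK293 cells were exposed to compounds and R1881 overnight (16 h, 37C); beta-lactamase activity was then quantified by FRET fluorescence.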

For assay [18] the target is unchanged. Nature of the assay: qHTS assay to identify small molecule agonists of the androgen receptor (AR) signaling pathway using the MDA cell line (AID 743040; note: nearly all actives have a fitted effect of over 20% in size; note: potency is the fitted concentration of half-maximal effect). The essentials: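 Stable MMTV-luciferase reporter in MDA-kb2 cells; note the promoter carries GR as well as AR response elements. 16 h compound treatment, 37C, 0% CO2; ONE-Glo luminescence endpoint.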
Assay [19] has the same target. Kind of assay: qHTS assay to identify small molecule antagonists of the androgen receptor (AR) signaling pathway using the MDA cell line (AID 743042; note: nearly all actives have a fitted effect of over 55% in size). The essentials:
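Antagonist mode: compounds plus R1881 agonist added to MDA-kb2 AR-luc cells, incubated 16 h at 37C. Luciferase reporter luminescence quantified, with multiplexed CellTiter-Fluor readout for cell viability.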

The target is the same in assay [20]. Nature of the assay: qHTS assay to identify small molecule agonists of the androgen receptor (AR) signaling pathway (AID 743036; active = well fitted activation curve with a large enough effect in the signal ratio in the repeat runs, with a control signal flat, not every such curve was filed as active; the % refers to the signal ratio). The essentials: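 In this Tox21 qHTS, 2,000 HEK293 AR-bla cells per well were incubated with compounds for 16 h at 37C and 5% CO2. Fluorescence intensity was recorded 2 h after adding LiveBLAzer B/G FRET substrate at room temperature.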

The structures appear in SMILES notation. Records with an inconclusive call do not appear. Active and inactive are the calls of the source. Unless noted, calls come from the whole dose curve; as a rule, active = well fitted curve in the direction sought with a large enough effect in the repeat runs; inconclusive = weak or mixed curves; inactive = no such curve, though single readings can be large; an effect the other way counts as inactive or inconclusive.

Sequence of Glucocorticoid receptor (Homo sapiens) (P04150 whole entry, looked up): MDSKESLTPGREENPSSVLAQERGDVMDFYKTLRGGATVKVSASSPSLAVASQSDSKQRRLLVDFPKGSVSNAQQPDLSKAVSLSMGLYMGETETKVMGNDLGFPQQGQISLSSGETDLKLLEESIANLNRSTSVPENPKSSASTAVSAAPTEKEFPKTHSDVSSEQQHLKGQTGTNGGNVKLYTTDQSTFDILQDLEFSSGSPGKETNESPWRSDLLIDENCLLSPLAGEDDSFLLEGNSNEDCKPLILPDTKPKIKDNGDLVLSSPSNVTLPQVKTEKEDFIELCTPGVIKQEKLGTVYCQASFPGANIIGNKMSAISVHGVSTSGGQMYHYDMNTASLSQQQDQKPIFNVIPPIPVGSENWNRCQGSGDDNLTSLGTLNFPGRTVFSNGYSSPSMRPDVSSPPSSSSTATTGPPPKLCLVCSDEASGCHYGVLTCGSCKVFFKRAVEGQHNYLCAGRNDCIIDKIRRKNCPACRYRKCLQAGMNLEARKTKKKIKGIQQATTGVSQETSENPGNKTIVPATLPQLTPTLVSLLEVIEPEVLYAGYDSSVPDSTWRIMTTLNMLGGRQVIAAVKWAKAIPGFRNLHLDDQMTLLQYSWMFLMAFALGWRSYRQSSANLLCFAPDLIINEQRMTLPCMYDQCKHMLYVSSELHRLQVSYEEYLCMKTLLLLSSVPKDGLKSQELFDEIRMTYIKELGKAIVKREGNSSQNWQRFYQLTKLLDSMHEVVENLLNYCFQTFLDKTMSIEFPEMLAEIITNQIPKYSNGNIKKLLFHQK
Sequence of Androgen receptor (Homo sapiens) (P10275 whole entry, looked up): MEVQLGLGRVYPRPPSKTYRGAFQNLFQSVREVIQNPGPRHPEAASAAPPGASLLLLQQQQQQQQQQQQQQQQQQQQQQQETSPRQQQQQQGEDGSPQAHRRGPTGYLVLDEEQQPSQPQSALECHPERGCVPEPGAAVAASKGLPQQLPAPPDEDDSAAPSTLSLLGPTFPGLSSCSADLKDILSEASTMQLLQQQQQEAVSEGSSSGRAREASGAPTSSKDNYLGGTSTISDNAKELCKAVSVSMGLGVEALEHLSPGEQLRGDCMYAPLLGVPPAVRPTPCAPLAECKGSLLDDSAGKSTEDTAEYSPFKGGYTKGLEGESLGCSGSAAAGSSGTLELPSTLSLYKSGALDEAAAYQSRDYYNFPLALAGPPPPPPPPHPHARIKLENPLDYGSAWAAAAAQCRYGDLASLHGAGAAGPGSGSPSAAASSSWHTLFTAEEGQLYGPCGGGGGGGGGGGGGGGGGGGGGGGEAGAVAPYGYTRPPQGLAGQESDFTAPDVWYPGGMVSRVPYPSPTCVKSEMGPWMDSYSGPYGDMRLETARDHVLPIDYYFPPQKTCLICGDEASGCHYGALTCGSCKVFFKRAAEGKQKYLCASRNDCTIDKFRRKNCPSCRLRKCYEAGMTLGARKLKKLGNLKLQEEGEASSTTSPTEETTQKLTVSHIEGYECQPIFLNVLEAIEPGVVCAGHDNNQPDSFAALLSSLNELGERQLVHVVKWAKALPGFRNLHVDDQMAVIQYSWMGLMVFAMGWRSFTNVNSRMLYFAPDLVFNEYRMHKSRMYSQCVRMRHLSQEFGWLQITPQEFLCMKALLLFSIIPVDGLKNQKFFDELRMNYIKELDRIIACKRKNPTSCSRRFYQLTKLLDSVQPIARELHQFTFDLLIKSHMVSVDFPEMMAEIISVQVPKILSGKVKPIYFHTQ

As for `O=C(/C=C/c1cccc(F)c1)NC1CC1`, the Potency entry in assay [1], in assay [2], in assay [3], in assay [4], in assay [6] and in [8] was “inactive” each time. The Potency result in assay [9], in assay [10], in assay [11], in [12] and in assay [13] was “inactive” in each case. Moreover, the call in [5] and in [7] was inactive.

Turning to `FCOC(C(F)(F)F)C(F)(F)F`, the Potency result in [1], in [3], in [14], in assay [4], in assay [6] and in [8] was “inactive” each time. The Potency result in [15], in [9], in assay [10], in assay [11], in [12] and in assay [16] was “inactive” throughout. The result in assay [5] and in assay [7] was inactive.

Turning to `O=c1[nH]cnc2[nH]cc(CN3CCCCC3)c12`, the Potency result in [1], in assay [3], in assay [14], in assay [4], in assay [6] and in assay [8] was “inactive” each time. Also, the Potency result in assay [15], in assay [9], in assay [10], in [11], in assay [12] and in assay [13] was “inactive” each time. For the same compound, in assay [16], the Potency result is “inactive”. Also, the outcome in assay [5] and in [7] was inactive.

With `Cc1ccc(S(=O)(=O)NC(=O)N[C@@H](C)Cc2ccccc2)cc1`, the Potency result in assay [1], in assay [2], in assay [3], in assay [4], in assay [6] and in [9] was “inactive” each time. Also, the Potency result in assay [11], in [12], in assay [13] and in assay [16] was “inactive” in each case. Also, the compound was called inactive in assay [5] and in assay [7].

As for `CCC(=O)O[C@]1(C(=O)CCl)[C@@H](C)C[C@H]2[C@@H]3C[C@H](F)C4=CC(=O)C=C[C@]4(C)[C@@]3(F)[C@@H](O)C[C@@]21C`, the Potency result in assay [1], in assay [2], in assay [3], in assay [4], in [6] and in assay [9] was “inactive” in each case. Moreover, the Potency result in assay [13] and in [16] was “inactive” in each case. Besides, the outcome in assay [5] and in [7] was inactive. The Potency in [8] is 0.0007 µM (active); in assay [10], 11.9 µM (active); in assay [11], 7.5 µM (active); in assay [12] it was 23.7 µM (active).

Take `CN1CCN(C(c2ccccc2)c2ccc(Cl)cc2)CC1` (configuration not stated): the Potency entry in assay [1], in assay [2], in [3], in assay [4], in assay [6] and in assay [8] was “inactive” in each case. Besides, the Potency result in assay [15], in assay [9], in assay [13] and in [16] was “inactive” in each case. The call in assay [5] and in [7] was inactive. Moreover, the Potency in assay [10] is 9.02 µM (active); in assay [11] it was 10.1 µM (active); in assay [12] it was 11.4 µM (active).

Regarding `OCC(S)CS` (configuration not stated), the Potency result in assay [1], in assay [2], in [3], in assay [4], in [6] and in assay [13] was “inactive” in each case. The Potency entry in assay [17] and in assay [18] was “inactive” throughout. The compound was classed as inactive in [5] and in assay [7]. In addition, the Potency in [10] is 16.8 µM (active); in assay [11] it was 18.8 µM (active); in [12] it was 8.41 µM (active).

On to `CCCC1([C@H](O)C/C=C/[C@H]2[C@H](O)CC(=O)[C@@H]2CCCCCCC(=O)OC)CCC1`, for which the Potency result in [1], in assay [2], in assay [3], in assay [4], in assay [6] and in assay [8] was “inactive” each time. In addition, the Potency result in assay [18] and in assay [19] was “inactive” in each case. Further, the outcome in assay [5] and in assay [7] was inactive. Moreover, the figures for the Potency in assay [11], in [12] and in assay [13] were 23.7 µM (active), 13.3 µM (active) and 16.9 µM (active), respectively.

Regarding `FC(F)(F)C(F)(F)C(F)(F)C(F)(F)C(F)(F)C(F)(F)F`, the Potency entry in [1], in assay [3], in assay [14], in assay [4], in assay [6] and in [8] was “inactive” in each case. The Potency result in assay [15], in assay [9], in assay [10], in [11], in assay [12] and in assay [13] was “inactive” in each case. Besides, in assay [16], the Potency entry is “inactive”. Moreover, the compound was called inactive in [5] and in assay [7].

With `O=C(Nc1ccc(O)cc1)c1ccccc1O`, the Potency entry in assay [1], in assay [2], in [3], in assay [4], in assay [6] and in [8] was “inactive” throughout. Also, the Potency result in [15], in assay [9], in assay [12], in assay [13], in [18] and in assay [16] was “inactive” throughout. Besides, the Potency entry in assay [19] was “inactive”. Further, the call in assay [5] and in [7] was inactive.

In the case of `CC(=O)O[C@H]1C[C@@]2(C)[C@@H](C[C@@H](O)[C@H]3[C@@]4(C)CC[C@@H](O)[C@@H](C)[C@@H]4CC[C@@]32C)/C1=C(\CCC=C(C)C)C(=O)O`, the Potency result in [1], in assay [2], in assay [3], in assay [4], in assay [6] and in [8] was “inactive” each time. The Potency result in [15], in [9], in [10], in assay [11], in assay [12] and in [13] was “inactive” each time. Moreover, the Potency result in assay [17], in assay [20], in assay [18] and in assay [19] was “inactive” each time. For the same compound, the compound was classed as inactive in assay [5] and in assay [7].

On to `CC1(C)S[C@@H]2[C@H](NC(=O)[C@H](NC(=O)N3CCN(S(C)(=O)=O)C3=O)c3ccccc3)C(=O)N2[C@H]1C(=O)O`, for which the Potency entry in assay [1], in assay [3], in assay [14], in [4], in assay [6] and in [8] was “inactive” throughout. Moreover, the Potency result in assay [15], in [9], in [10], in [11], in [12] and in assay [13] was “inactive” in each case. Moreover, the Potency entry in [17], in assay [16] and in assay [19] was “inactive” each time. The compound was called inactive in assay [5] and in assay [7]. For the same compound, the Potency in assay [18] is 29.8 µM (active).

With `COc1cc(/C=C/C(=O)N2CCN(CC(=O)N3CCCC3)CC2)cc(OC)c1OC`, the Potency result in assay [1], in assay [2], in [3], in assay [4], in assay [6] and in assay [8] was “inactive” throughout. Also, the Potency result in assay [12], in assay [13], in assay [17], in [20], in assay [18] and in assay [16] was “inactive” in each case. Further, in assay [19], the Potency result is “inactive”. Moreover, the call in [5] and in assay [7] was inactive.

Turning to `Cc1c(Cl)cccc1Nc1ncccc1C(=O)O`, the Potency result in assay [1], in [2], in [3], in assay [4], in assay [6] and in assay [9] was “inactive” in each case. Also, the Potency entry in [10], in assay [11], in assay [12], in assay [13] and in [16] was “inactive” each time. Further, the result in assay [5] was inactive.
